Rows were chosen to be rich in hits. Some 15% of all compounds tested hit in one or more screens of this group.
RORg inh: blocks mouse ROR gamma transcriptional activity; Potency, µM (doses to about 53.6 µM), hits mostly inhibitors; actives 5.4% (n = 310,000); Drosophila S2 Gal4-RORgamma UAS-luciferase reporter, 20 h; P51450; AID 2551; note: nearly all actives have a fitted effect of over 60% in size
Target sequence (P51450 whole entry, looked up, the tested form may be a part): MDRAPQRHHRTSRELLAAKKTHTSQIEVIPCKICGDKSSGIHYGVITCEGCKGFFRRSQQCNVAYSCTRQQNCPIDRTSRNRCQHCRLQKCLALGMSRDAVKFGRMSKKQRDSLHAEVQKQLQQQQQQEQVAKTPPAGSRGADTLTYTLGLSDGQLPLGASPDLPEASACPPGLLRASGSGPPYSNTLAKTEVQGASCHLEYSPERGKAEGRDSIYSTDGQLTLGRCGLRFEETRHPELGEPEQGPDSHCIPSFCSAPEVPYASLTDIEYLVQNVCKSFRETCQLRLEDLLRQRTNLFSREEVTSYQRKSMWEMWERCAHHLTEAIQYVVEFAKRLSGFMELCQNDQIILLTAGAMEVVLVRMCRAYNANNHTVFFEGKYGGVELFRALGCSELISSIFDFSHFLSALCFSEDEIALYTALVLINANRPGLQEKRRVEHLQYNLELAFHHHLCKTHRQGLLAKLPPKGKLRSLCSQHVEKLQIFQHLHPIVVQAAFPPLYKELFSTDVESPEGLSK
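In this cell-based reporter format, copper sulfate (700 uM final) drives Gal4–ROR gamma fusion expression from a metallothionein promoter in Drosophila Schneider cells; compounds preincubated 1 hr, reporter read after 20 hr at ambient temperature.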
ELG1 repair inh: inhibitors of ELG1-dependent DNA repair in HEK293T cells | HEK293T ELG1-luciferase reporter, luminescence, 16 h; DNA damage induced by 5-fluorouridine | Potency, µM (doses to about 46.1 µM), actives largely listed as inhibitors | actives 2.3% (n = 330,000); note: nearly all actives have a fitted effect of over 55% in size
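DMSO vehicle served as the neutral condition. Each well held 2,000 cells given 5-fluorouridine plus compound; after 16 hr at 37 °C/5% CO2, ONE-Glo was added and luciferase measured 30 min later.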
TDP1 cell noCPT: qHTS for Inhibitors of human tyrosyl-DNA phosphodiesterase 1 (TDP1): qHTS in cells in absence of CPT. Potency, µM (titrated, usually from 46.2 µM), most hits filed as inhibitors. actives 15% (n = 420,000). DT40 Tdp1-/- hTDP1 cells, no CPT, ATP luminescence, 48 h; note: nearly all actives have a fitted effect of over 55% in size
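Camptothecin absent (DMSO only). Human TDP1-complemented DT40 knockout cells, 400 cells/well, 37 °C for minimum 48 hr; ATP measured via CellTiter-Glo, 30 min dark incubation, luminescence.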
ALOX12 inh: blocks human arachidonate 12S-lipoxygenase | Potency, µM (titrated, usually from 108 µM), hits mostly inhibitors | purified 12hLO, xylenol orange hydroperoxide absorbance | actives 1.1% (n = 580,000) | AID 1671190 | P18054
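Purified human 12hLO (150 nM final) in 25 mM Hepes, 0.01% Triton X-100, pH 7.0 was preincubated 15 min at room temperature with compound. Then 40 uM arachidonic acid was added, 30 min. Hydroperoxide was read by Fe-XO absorbance ratio 573/405 nm.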
TDP1 cell CPT: growth inhibition of DT40 Tdp1-/-;hTDP1 cells with camptothecin (screen for TDP1 inhibitors). chicken DT40 Tdp1-/-;hTDP1 cells + 20 nM CPT, ATP luminescence, 48 h. Potency, µM (highest dose often 46.2 µM), hits mostly inhibitors. actives 12% (n = 420,000). AID 686979; note: nearly all actives have a fitted effect of over 55% in size
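Cell growth measured by CellTiter-Glo luminescence after a minimum 48 h, 37 C compound exposure with 20 nM CPT in Tdp1-knockout DT40 cells stably expressing hTDP1, seeded 400/well; qHTS titration format.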
Gal4-VP16 FLuc: inhibits Gal4-VP16 luciferase reporter, ROR gamma counter-screen; Potency, µM (series often up to 53.6 µM), usual class: inhibitors; Drosophila S2 Gal4-VP16 UAS-luciferase, luminescence, 20 h; actives 3.5% (n = 310,000);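 note: Gal4-VP16 expression switched on by copper sulfate through the metallothionein promoter; nearly all actives have a fitted effect of over 50% in size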
Of the large screens only hits and unclear results are named; the others gave an inactive call. Calls come from the whole dose curve; as a rule, active = well fitted curve in the direction sought with a large enough effect; inconclusive = small, poorly fitted or top-dose-only effect, or another doubt; inactive = no such curve, though single readings can be large; an effect the other way counts as inactive or inconclusive.

O=C(Nc1cc(S(=O)(=O)N2CCCCCC2)ccc1OCC(F)(F)F)C1CCC1	RORg inh inconclusive, Gal4-VP16 FLuc inconclusive
COc1ccccc1NC(=O)c1ccc(Cl)c(S(=O)(=O)N2CCCCC2)c1	TDP1 cell noCPT inconclusive, TDP1 cell CPT inconclusive
COc1ccc(NC(=O)C(C(=O)Nc2ccc(OC)cc2)C23CC4CC(CC(C4)C2)C3)cc1	none (no result: RORg inh, ELG1 repair inh, TDP1 cell noCPT, TDP1 cell CPT, Gal4-VP16 FLuc)
CCOC(=O)c1ccc2nc(NC(NC(C)=O)(C(=O)OC)C(F)(F)F)sc2c1 (configuration not stated)	none
COc1ccc(NS(=O)(=O)c2cc([N+](=O)[O-])ccc2NN=Cc2ccccc2OCC(=O)O)cc1	ALOX12 inh inconclusive (no result: RORg inh, Gal4-VP16 FLuc)
COc1ccc(-c2cc(CNc3nc4cc(-c5ccccc5C)sc4c(=O)n3C)on2)cc1	TDP1 cell noCPT 20.6µM, TDP1 cell CPT 16.4µM (no result: RORg inh, ELG1 repair inh, Gal4-VP16 FLuc)
CCCN1CN(Cc2ccco2)c2nc3ccccc3n2C1	ELG1 repair inh inconclusive, TDP1 cell noCPT inconclusive, TDP1 cell CPT 14.6µM
c1cc2c(cc1CN1CCCCCC1)CNCCO2	none (no result: RORg inh, ELG1 repair inh, TDP1 cell noCPT, TDP1 cell CPT, Gal4-VP16 FLuc)
CCn1c(C(O)c2ccccc2)nc2ccccc21 (configuration not stated)	none
Cc1cccc(C)c1C(O)c1ncc(-c2cccc3ccccc23)[nH]1 (configuration not stated)	TDP1 cell noCPT 16.4µM, TDP1 cell CPT 20.6µM (no result: RORg inh, ELG1 repair inh, Gal4-VP16 FLuc)
CC(C)CCN1C(=O)CC[C@]2(C(=O)N(C)Cc3ccccc3)CCCC[C@@H]12	none (no result: RORg inh, ELG1 repair inh, TDP1 cell noCPT, TDP1 cell CPT, Gal4-VP16 FLuc)
Cc1ccc(NC(=O)c2c3c(nc4ccccc24)CCC3)cc1	none
CCC(O)c1cc2n(n1)CCN(Cc1nnc(-c3cccc(F)c3)o1)C2 (configuration not stated)	none (no result: RORg inh, ELG1 repair inh, TDP1 cell noCPT, TDP1 cell CPT, Gal4-VP16 FLuc)
CCN1C(=O)COc2ccc(NC(=O)c3cc(=O)c4cc(C)ccc4o3)cc21	none (no result: RORg inh, ELG1 repair inh, TDP1 cell noCPT, TDP1 cell CPT, Gal4-VP16 FLuc)
CC(C)c1nc(=S)n(-c2ccccc2)[nH]1	RORg inh 5.6µM, ALOX12 inh inconclusive, Gal4-VP16 FLuc inconclusive
CCOC(=O)c1c(C)oc2nc(C)nc(NCCCN3CCN(c4ccc(F)cc4)CC3)c12	TDP1 cell noCPT 20.6µM, ALOX12 inh inconclusive, TDP1 cell CPT 20.6µM (no result: RORg inh, ELG1 repair inh, Gal4-VP16 FLuc)
CCOC(=O)C1(CC2CCCCO2)CCN(Cc2ccccc2-c2ccco2)CC1 (configuration not stated)	TDP1 cell noCPT 21µM, ALOX12 inh inconclusive, TDP1 cell CPT inconclusive
Cc1cccc(N2CCN(C(=O)c3ccccc3OCc3c(C)noc3C)CC2)c1C	TDP1 cell noCPT 16µM, ALOX12 inh inconclusive, TDP1 cell CPT 18µM (no result: RORg inh, Gal4-VP16 FLuc)
CCOC(=O)N1CCc2c(sc3c2C(=O)NC(c2cc(OC)c(OC)c(OC)c2)N3)C1 (configuration not stated)	TDP1 cell noCPT 5.17µM, TDP1 cell CPT 3.66µM (no result: RORg inh, ELG1 repair inh, Gal4-VP16 FLuc)
Cc1ccc(OCCn2c(Br)nc3c2c(=O)n(C)c(=O)n3C)cc1	RORg inh inconclusive, ELG1 repair inh 5.2µM, TDP1 cell noCPT 18µM, TDP1 cell CPT 12µM
CCOC(=O)c1csc(Nc2nc3ccc(F)cc3s2)n1	RORg inh 7.94µM, ELG1 repair inh inconclusive, TDP1 cell noCPT 9.2µM, TDP1 cell CPT 20.6µM, Gal4-VP16 FLuc inconclusive
CCCNC(=O)c1oc2ccc3c(c2c1C)C(O)CC(C)(C)O3 (configuration not stated)	ELG1 repair inh inconclusive
COc1ccccc1CNc1nc2cc(-c3ccccc3C)sc2c(=O)n1C	TDP1 cell noCPT 23.1µM, TDP1 cell CPT inconclusive (no result: RORg inh, ELG1 repair inh, Gal4-VP16 FLuc)
COc1cc(C(O)c2nc3ccccc3s2)cc(OC)c1OC (configuration not stated)	RORg inh inconclusive, TDP1 cell noCPT 9.2µM, TDP1 cell CPT 4.1µM, Gal4-VP16 FLuc 10µM
CN(C)CCCN(C(=O)c1ccc(S(=O)(=O)N(C)C2CCCCC2)cc1)c1nc2ccc(F)cc2s1	RORg inh inconclusive, TDP1 cell noCPT inconclusive, ALOX12 inh inconclusive, TDP1 cell CPT 16µM, Gal4-VP16 FLuc inconclusive
Cn1c(=O)c2c(SCC(=O)NCc3ccco3)nc(-c3cccc(F)c3)nc2n(C)c1=O	none (no result: RORg inh, ELG1 repair inh, Gal4-VP16 FLuc)
Oc1ccc(Nc2nc(-c3ccccc3)nc3ccccc23)cc1	ELG1 repair inh inconclusive, TDP1 cell noCPT inconclusive, TDP1 cell CPT inconclusive (no result: ALOX12 inh)
COc1cc(C(=O)/C=C/c2cccnc2)ccc1O	RORg inh 10µM, ELG1 repair inh inconclusive, TDP1 cell noCPT 18µM, ALOX12 inh inconclusive, TDP1 cell CPT inconclusive, Gal4-VP16 FLuc inconclusive
CC(=O)Nc1cccc(-c2ccnc3c2CC(C)(C(=O)NCc2ccc(N(C)C)cc2)O3)c1 (configuration not stated)	TDP1 cell noCPT 2.9µM, TDP1 cell CPT 3.3µM (no result: RORg inh, ELG1 repair inh, Gal4-VP16 FLuc)

Compound activity (PubChem)
